# From PubChem BioAssay (NCI)
# The panel holds about 83,000 compounds, 20% with a hit somewhere; the sample as a whole holds those more often.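 Method: cells in 96-well plates; compound added at one concentration; 48 h incubation; percent growth measured; values under 10 scored active.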 Unmarked numbers belong to inactive results. Activity calls are given as the source filed them.
# Experiments:
# Experiment in all cases: NCI-60 one-dose screen, 48 h (100 = growth as untreated, 0 = no growth, -100 = all killed)
# Conditions in all cases: 10 µM unless noted
# SR leukemia = test system: SR leukemia
# RPMI-8226 leukemia = test system: RPMI-8226 leukemia
# OVCAR-8 ovarian = test system: OVCAR-8 ovarian
# OVCAR-5 ovarian = test system: OVCAR-5 ovarian
# OVCAR-4 ovarian = test system: OVCAR-4 ovarian
# SK-OV-3 ovarian = test system: SK-OV-3 ovarian
# IGROV1 ovarian = test system: IGROV1 ovarian
# OVCAR-3 ovarian = test system: OVCAR-3 ovarian
# HS 578T breast = test system: HS 578T breast
# NCI/ADR-RES ovarian = test system: NCI/ADR-RES ovarian
# T-47D breast = test system: T-47D breast
# BT-549 breast = test system: BT-549 breast
# MDA-MB-435 melanoma = test system: MDA-MB-435 melanoma
# SW-620 colon = test system: SW-620 colon
# MCF7 breast = test system: MCF7 breast
# HCT-116 colon = test system: HCT-116 colon
# HCC-2998 colon = test system: HCC-2998 colon
# KM12 colon = test system: KM12 colon
SMILES,growth (SR leukemia),growth (RPMI-8226 leukemia),growth (OVCAR-8 ovarian) [%],growth (OVCAR-5 ovarian) [%],growth (OVCAR-4 ovarian) [%],growth (SK-OV-3 ovarian) [%],growth (IGROV1 ovarian) [%],growth (OVCAR-3 ovarian),growth (HS 578T breast) [%],growth (NCI/ADR-RES ovarian) [%],growth (T-47D breast) [%],growth (BT-549 breast) [%],growth (MDA-MB-435 melanoma),growth (SW-620 colon),growth (MCF7 breast),growth (HCT-116 colon),growth (HCC-2998 colon) [%],growth (KM12 colon) [%]
N[C@H]1CCC[C@@H]1NCCCCN1C(=O)c2cccc3cccc(c23)C1=O,20%,75.1%,39.9,74,36,95.2,39.3,61.3%,68.2,79.1,82.6,74.1,89.5%,30%,52.8%,32%,53.9,48.4
Cn1ccc(Cc2cnc(N)s2)n1,88.7%,101%,94.5,106,99.4,99.7,111,106%,93.5,102,101,102,101%,98.9%,101%,108%,100,103
Clc1ccc(-c2cn(-c3ccccc3)c(-c3ccccc3)n2)cc1,-19.6% (active),-54.6% (active),90.7,90,88.1,102,48,80%,102,93.4,56.7,62.9,87.7%,66.7%,9.74% (active),27.2%,97.6,53.6
O=C(Nc1ccccc1)c1sc(-c2cccc(C(F)(F)F)c2)cc1O,62.5%,35.5%,66,104,76.1,74.6,66.5,53.1%,63.8,83.2,59.3,70.8,77.9%,76.1%,74.7%,67.9%,98.2,92.3
Cc1cc(-c2ccccc2)cc(SC#N)[n+]1[O-],8.25% (active),19.2%,31.7,75.4,41.2,45.1,35.3,39.6%,80.1,19.7,46.2,52.2,47.5%,38.1%,23%,36%,62,37.7
CCN(CC)c1ccc(Nc2ccc(CC(=O)c3ccccc3)cc2)cc1,55.3%,49.9%,84.8,98.3,87.8,97.8,88.4,84.3%,81.1,73.6,74.3,82.4,80.2%,89.9%,83.6%,82.4%,94.9,74.9
NC(N)=N/N=C(/c1ccccc1)c1ccc(N)cc1,88.8%,150%,108,103,132,99.3,127,112%,150,106,107,72.7,91.2%,111%,97%,115%,103,112
CN(CCC(=O)/C(=C\c1ccccc1)c1ccc(Cl)cc1)Cc1ccccc1,-1.56% (active),-11.3% (active),11.8,25.2,89.7,120,14.4,1.15% (active),28.9,24,15.3,12.7,1.24% (active),4.45% (active),28.3%,2.49% (active),105,67.1
COc1ccc(/C(C)=C(\c2ccc(Cl)cc2)c2ccc(OCCN3CCCCCC3)cc2)cc1F,-12.6% (active),-9.96% (active),63.7,58.9,36,71.5,56.8,54.9%,44.1,65.7,53.6,66.3,52.4%,20.3%,24.1%,22.9%,36.9,23
